Records with an inconclusive call do not appear. Active and inactive are the calls of the source. Calls follow the shape of the dose curve; as a rule, active = well fitted cell-killing curve with a large enough effect; inconclusive = small, poorly fitted or top-dose-only effect, or effect the other way; inactive = no such curve, though single readings can be large or run the other way.
experiment: Quantitative High-Throughput drug screen in 47 multiple myeloma cell lines against the NCATS MIPE library collection: KMS20_JCRB cell viability assay (AID 1918973); details: CellTiter-Glo ATP, 48 h; series mostly up to 45.8 µM; also: nearly all actives have a fitted effect of over 45% in size
Text: PI: Beverly A. Mock Ph.D.
Laboratory of Cancer Biology and Genetics,
Center for Cancer Research, National Cancer Institute,
National Institute of Health, Bethesda, Maryland
Drug resistance and disease progression are common in multiple myeloma (MM) patients, underscoring the need for new therapeutic combinations. […] We hypothesized that effective combinations would reduce MYC expression and enhance p16 activity. […] These preclinical data identify potentially useful drug combinations for evaluation in drug-resistant MM and reveal potential mechanisms of combined drug sensitivity.
Described herein is the primary MIPE qHTS used to cherrypick compounds. Validated compounds were then further tested for potential synergistic activiy.
[1] Peat TJ, Gaikwad SM, Dubois W, Gyabaah-Kessie N, Zhang S, Gorjifard S, Phyo Z, Andres M, Hughitt VK, Simpson RM, Miller MA, Girvin AT, Taylor A, Williams D, D'Antonio N, Zhang Y, Rajagopalan A, Flietner E, Wilson K, Zhang X, Shinn P, Klumpp-Thomas C, McKnight C, Itkin Z, Chen L, Kazandijian D, Zhang J, Michalowski AM, Simmons JK, Keats J, Thomas CJ, Mock BA. Drug combinations identified by high-throughput screening promote cell cycle transition and upregulate Smad pathways in myeloma. Cancer Lett. 2023 Aug 1;568:216284. doi: 10.1016/j.canlet.2023.216284. Epub 2023 Jun 24. PMID: 37356470; PMCID: PMC10408729.
SEQUENCE No. (e.g., 1, 2, 3, etc.); […] (e.g., Cells, Incubation, Reagent, etc.); VALUE and DESCRIPTION.
1; Cells; 5 uL; white, solid bottom 1536-well Greiner assay plate.
2; Compounds; 23 nL; Kalypsis pin tool (Wako USA) equipped with a 1536-well pin head to transfer to the assay plates.
3; Incubation; 48 hours; 37C incubation.
4; Reagent;5uL; CellTiter Glo (Promega).
5; Detector; 425V; Luminescence; Viewlux PerkinElmer.
NOTES (numbers refer to Sequence numbers above)
1. The cell-based screening methods employed in this study were like those previously published. Briefly, the corresponding myeloma cell lines were screened in 1,536-well plates with 500 cells, 5-uL per well for inhibition of cell viability (assessed by measuring ATP levels with CellTiterGlo).
2. NCATS MIPE 4.0 library of approved and investigational drugs were added using the Kalypsis pin tool. Wells treated with DMSO only for 100% viability and media only wells for 0% viability were used as controls.
3. The assay plates were covered and incubated for 48 hours in a 37C, 5% CO2 incubator with controlled humidity.
4. After 48 hours, CellTilter-GloTM luminescent substrate mix (Promega) reagent was added to the assay plate and plates we incubated for 5 min at room temperature.
5. Signal was measured as median relative luminescence units on a ViewLux (PerkinElmer) multiplate reader.
[1] Heske CM, Davis MI, Baumgart JT, Wilson K, Gormally MV, Chen L, Zhang X, Ceribelli M, Duveau DY, Guha R, Ferrer M, Arnaldez FI, Ji J, Tran HL, Zhang Y, Mendoza A, Helman LJ, Thomas CJ. Matrix Screen Identifies Synergistic Combination of PARP Inhibitors and Nicotinamide Phosphoribosyltransferase (NAMPT) Inhibitors in Ewing Sarcoma. Clin Cancer Res. 2017 Dec 1;23(23):7301-7311. doi: 10.1158/1078-0432.CCR-17-1121. Epub 2017 Sep 12. PMID: 28899971; PMCID: PMC6636827.
Potency is read from the fitted curve at half-maximal effect.

Row | SMILES | Potency
1 | CCN(CC)Cc1ccc2cc(COC(=O)Nc3ccc(C(=O)NO)cc3)ccc2c1 | 332 nM (active)
2 | COc1cccc2c1C(=O)c1c(O)c3c(c(O)c1C2=O)C[C@@](O)(C(=O)CO)C[C@H]3O[C@H]1C[C@H](N)[C@H](O)[C@H](C)O1 | 52.6 nM (active)
3 | CC(C)C[C@H](NC(=O)CNC(=O)c1cc(Cl)ccc1Cl)B1OC(=O)CC(CC(=O)O)(C(=O)O)O1 (stereo not given in full) | 166 nM (active)
4 | COc1ccc(S(=O)(=O)Nc2cccnc2Nc2ccc(O)cc2)cc1 | 83.3 nM (active)
5 | CCOC(=O)[C@H](CCc1ccccc1)N[C@@H](C)C(=O)N1[C@@H](C(=O)O)C[C@H]2CCC[C@@H]21 | 4690 nM (active)
6 | COc1cccc2c1C(=O)c1c(O)c3c(c(O)c1C2=O)C[C@@](O)(C(=O)CO)C[C@@H]3O[C@H]1C[C@H](N)[C@H](OC2CCCCO2)[C@H](C)O1 (stereo not given in full) | 1180 nM (active)
7 | CCOC(=O)C=C[C@H](C[C@@H]1CCNC1=O)NC(=O)[C@@H](CC(=O)[C@@H](NC(=O)c1cc(C)on1)C(C)C)Cc1ccc(F)cc1 | inactive
8 | C[C@@H]1[C@H](C)CC[C@]2(C(=O)O)CC[C@]3(C)C(=CC[C@@H]4[C@@]5(C)C[C@@H](O)[C@H](O)[C@@](C)(CO)[C@H]5CC[C@]43C)[C@@H]12 | inactive
9 | Cn1cnc(=N)c2[nH]cnc21 | 52.6 nM (active)
10 | O=C1NCCc2[nH]c(-c3ccncc3)cc21 | 2640 nM (active)
11 | C[C@]12CC[C@@H]3c4ccc(O)cc4CC[C@H]3[C@H]1CC[C@H]2O | 18700 nM (active)
12 | CCOc1cc2ncc(C#N)c(Nc3ccc(OCc4ccccn4)c(Cl)c3)c2cc1NC(=O)C=CCN(C)C | 935 nM (active)
13 | CC(C)(O)Cn1c(NC(=O)c2ccc(-c3cn[nH]c3)s2)nc2cc(CN3CCOCC3)ccc21 | 2960 nM (active)
14 | OCc1ccccc1O[C@@H]1O[C@H](CO)[C@H](O)[C@H](O)[C@H]1O | inactive
15 | Cc1ncc(-c2ccnc(Nc3ccc(S(C)(=O)=O)cc3)n2)n1C(C)C | 2350 nM (active)
16 | C[C@H]1COc2c(N3CCN(C)CC3)c(F)cc3c(=O)c(C(=O)O)cn1c23 | inactive
17 | CCCc1nc(C(C)(C)O)c(C(=O)O)n1Cc1ccc(-c2ccccc2-c2nn[nH]n2)cc1 | inactive
18 | COc1ccc(Nc2cc(-c3cnc(N)nc3)nc(N3CCOCC3)n2)cn1 | 4180 nM (active)
19 | C[C@@]12C(=O)OC(=O)[C@@]1(C)C1CCC2O1 | 2640 nM (active)
20 | C=C1C(=O)O[C@H]2[C@@H]1CCC(C)=CCC[C@@]1(C)O[C@@H]21 | 1660 nM (active)

Row | SMILES | Potency
21 | COC(=O)C=CC(=O)OC | 2640 nM (active)
22 | C[C@@H]1C(=O)O[C@H]2CC34[C@H]5C[C@@H](C(C)(C)C)C36[C@H](OC(=O)[C@@H]6O)O[C@@]4(C(=O)O5)[C@]21O (stereo not given in full) | inactive
23 | CCc1ccc(C(=O)Nc2cc(CN3CCN(C)CC3)cc(C(F)(F)F)c2)cc1C#Cc1cnc2ccnn2c1 | 3720 nM (active)
24 | C[C@@H](NCc1cc2ccccc2[nH]1)c1cccc2ccccc12 | inactive
25 | C[N+]1(C)[C@@H]2C[C@@H](OC(=O)C(O)(c3cccs3)c3cccs3)C[C@H]1[C@@H]1O[C@@H]12 | inactive
26 | O=C(Nc1cccc(Nc2ncc(Br)c(NCCc3cnc[nH]3)n2)c1)N1CCCC1 | 5900 nM (active)
27 | c1coc(CNc2ncnc3nc[nH]c23)c1 | inactive
28 | O=C(NNC(=O)c1ccc(CNS(=O)(=O)c2ccc(F)c(Cl)c2)cc1)c1ccccc1 | inactive
29 | Cn1cc(CNCC2CCN(c3ncc(C(=O)NO)cn3)CC2)c2ccccc21 | 29.6 nM (active)
30 | CC[C@@]1([C@@H]2O[C@@H]([C@H]3O[C@@](O)(CO)[C@H](C)C[C@H]3C)C[C@H]2C)CC[C@H]([C@]2(C)CC[C@]3(C[C@H](O)[C@@H](C)[C@@H]([C@@H](C)[C@@H](OC)[C@H](C)C(=O)O)O3)O2)O1 | 51.2 nM (active)
31 | CC1(C)O[C@@H]2C[C@H]3[C@@H]4CCC5=CC(=O)C=C[C@]5(C)[C@@H]4[C@@H](O)C[C@]3(C)[C@]2(C(=O)CO)O1 | 6620 nM (active)
32 | COc1cc([C@@H]2c3cc4c(cc3[C@@H](O[C@@H]3O[C@@H]5CO[C@@H](c6cccs6)O[C@@H]5[C@H](O)[C@@H]3O)[C@H]3COC(=O)[C@H]23)OCO4)cc(OC)c1O | 418 nM (active)
33 | CC(=O)O[C@H]1C[C@@H]2CC[C@H]3[C@H]4C[C@H]([N+]5(C)CCCCC5)[C@@H](OC(C)=O)[C@@]4(C)CC[C@@H]3[C@@]2(C)C[C@H]1[N+]1(C)CCCCC1 | inactive
34 | CCc1cnn2c(NCc3ccc[n+]([O-])c3)cc(N3CCCC[C@@H]3CCO)nc12 | 20.9 nM (active)
35 | CN(N=O)C(=O)N[C@H]1C(O)OC(CO)[C@@H](O)[C@H]1O (stereo not given in full) | inactive
36 | CCC[C@H]1C[C@H](C(=O)N[C@@H]([C@@H]2O[C@@H](SC)[C@@H](O)[C@@H](O)[C@@H]2O)[C@H](C)Cl)N(C)C1 | inactive
37 | C[C@@H](Oc1ccc2[nH]nc(C=Cc3cnn(CCO)c3)c2c1)c1c(Cl)cncc1Cl | 4180 nM (active)
38 | C=CCNc1c(O)cc2c(O)c1C[C@@H](C)C[C@H](OC)[C@@H](O)[C@@H](C)C=C(C)[C@H](OC(N)=O)[C@@H](OC)C=CC=C(C)C(=O)N2 | 372 nM (active)
39 | COc1cc2c(cc1OC)[C@@H]1C(=O)c3ccc4c(c3O[C@@H]1CO2)C=CC(C)(C)O4 | 6620 nM (active)
40 | C=C(C)[C@@H]1CC[C@]2(C)CC[C@]3(C)[C@H](CC[C@@H]4[C@@]5(C)CC[C@H](O)C(C)(C)[C@H]5CC[C@]43C)[C@@H]12 | inactive
